Only some compounds are listed: those with a hit (about 10% of all), similar ones and a draw of the others.
Lamin A splicing: LMNA splicing modulation. HeLa LMNA splicing GFP/RFP minigene ratio, 48 h. Potency, µM (titrated, usually from 46.1 µM), for inactives: at the highest dose ratio change, negative = inhibition, usual class: inhibitors. 0.01% of 200,000 active. AID 1487; active = well fitted inhibition curve with a large enough effect in the signal ratio, with a control signal flat, not every such curve was filed as active; inconclusive = small, poorly fitted or top-dose-only effect, or effect the other way, or a change in a side signal; the % refers to the signal ratio; note: potency is the fitted concentration of half-maximal effect
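S3 HeLa cells stably expressing lamin A-EGFP splicing minigene plus DsRed2, 600 cells/well, 48 h compound exposure at 37C. Laser-scanning cytometry; analysed as GFP (500-530 nm)/RFP (575-640 nm) total intensity ratio; 0.5% DMSO vehicle.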
PNC assembly inh: inhibitors of perinucleolar compartment assembly; 3.1% of 140,000 active; activity change (PNC), negative = inhibition, % at 10 µM; PC3M PTB-GFP, PNC prevalence imaging, 16 h; active compounds read low; AID 2417;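 active = readout at or below -70, meaning at least 70% loss of cells showing the perinucleolar compartment, a nuclear body marking cancer cells; inconclusive = readout between -30 and a set limit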;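 note: plate controls were DMSO wells for no effect and camptothecin positive control wells for full effect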
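Compounds are pinned in duplicate onto adhered PC3M cells stably expressing GFP-tagged PTB and incubated 16 h at 37 C. Cells are then fixed, nuclei stained with Hoechst, and PNC-positive cells counted.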
HPGD inh: inhibitors of human 15-hydroxyprostaglandin dehydrogenase (HPGD); P15428; purified HPGD, NADH fluorescence kinetic, PGE2 substrate; Potency, µM, inactives show at the highest dose activity change, negative = inhibition, most hits filed as inhibitors; 4.3% of 150,000 active; AID 894; note: potency is the fitted concentration of half-maximal effect
Target sequence (P15428 whole entry, looked up): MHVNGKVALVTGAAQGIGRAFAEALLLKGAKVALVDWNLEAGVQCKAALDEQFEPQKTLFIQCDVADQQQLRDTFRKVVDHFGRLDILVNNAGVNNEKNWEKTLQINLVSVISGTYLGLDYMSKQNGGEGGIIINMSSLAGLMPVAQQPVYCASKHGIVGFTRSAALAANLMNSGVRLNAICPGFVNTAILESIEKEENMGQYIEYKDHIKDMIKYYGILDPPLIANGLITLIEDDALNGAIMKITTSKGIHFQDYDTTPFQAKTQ
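20 nM HPGD preincubated 15 min at room temperature with compound in 50 mM Tris-HCl pH 8, 0.01% Tween 20. Started with 1 mM NAD+ and 30 uM prostaglandin E2; NADH fluorescence (360/450 nm) read 5 times over 30-s intervals, last minus first.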
ALDH1A1 inh: inhibitors of human aldehyde dehydrogenase 1A1. Purified ALDH1A1, NADH fluorescence, propionaldehyde substrate. Potency, µM (top dose mostly 75.3 µM), for inactives: at the top dose activity, negative = inhibition, actives largely listed as inhibitors. 7.3% of 220,000 active;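 note: potency is the fitted concentration of half-maximal effect; plate controls were no enzyme wells and a reference inhibitor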
Luc counter: counter-screen: inhibitors of Kinase-Glo firefly luciferase | Potency, µM (titrated, usually from 38.3 µM), without a hit: at the top dose activity change, negative = inhibition, usual class: inhibitors | 0.28% of 200,000 active | Q27757 | Kinase-Glo luciferase, ATP luminescence, 8 min; active = well fitted inhibition curve with a large enough effect; inconclusive = small, poorly fitted or top-dose-only effect; note: potency is the fitted concentration of half-maximal effect; nearly all actives have a fitted effect of over 60% in size
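Luminescence was the read-out, taken after 8-minute incubation at ambient temperature. Luciferase turned over luciferin with 10 uM ATP in imidazole pH 7.2 buffer containing KCl, MgCl2, Tween 20 and BSA.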
Active calls of the source: *; ? = inconclusive; nt = not tested or not shown; [ ] = dose if it differs, or a comment. Unless noted, calls come from the whole dose curve; as a rule, active = well fitted inhibition curve with a large enough effect (not every such curve was filed as active); inconclusive = small, poorly fitted or top-dose-only effect, or another doubt; inactive = no such curve, though single readings can be large or run the other way. Unless noted, % is set by controls: 0 for no effect and ±100 for the full control effect.

SMILES	Lamin A splicing	PNC assembly inh	HPGD inh	ALDH1A1 inh	Luc counter
COCc1cc(=O)[nH]c(SCC(=O)c2ccccc2)n1	nt	nt	nt	-4%	nt
Cc1ccc(-n2ncc3c(NCCC4=CCCCC4)ncnc32)cc1C	-26%[46 µM]	nt	nt	nt	nt
O=C(NCCCn1ccnc1)c1sc2cccc(F)c2c1Cl	-9%	6	-19%	28µM*	16%
O=C(COC(=O)Cc1ccsc1)NCC1CCCCC1	14%	-90*	-3%	?	1%
COC(=O)[C@@H]1C[C@H]1[C@@H](NC(=O)c1cccnc1)c1ccccc1	nt	nt	-3%	3%	0%
O=C(N/N=C/C=C/c1ccco1)c1cnccn1	nt	nt	nt	3.2µM*	nt
O=C(CSc1nnc(CNc2ccccc2)o1)N1CCc2ccccc21	6%	?	-9%	16µM*	-2%
O=C(COc1ccccc1)Nc1nnc(SCc2cc(=O)c3ccccc3[nH]2)s1	-8%[46 µM]	nt	nt	nt	nt
CCn1c(O)c(C=C2N=c3ccccc3=N2)sc1=S	nt	nt	nt	?	-1%
O=C(CN1C(=O)CC(c2ccco2)Sc2ccccc21)NCC1CCCO1 (stereo not drawn)	1%	27	-10%	10µM*	-4%
CCCN=Cc1ccc(O)cc1	?	nt	nt	8.9µM*	0%
C[C@@H]1CC[C@]2(C(=O)O)CC[C@]3(C)C(=CCC4[C@@]5(C)C[C@@H](O)[C@H](O)[C@@](C)(CO)C5[C@H](O)C[C@]43C)C2[C@H]1C (stereo partly drawn)	nt	nt	-7%	5%	0%[39.9 µM]
CC(=O)c1ccc(N2CCN(c3ccc(NC(=O)c4cccs4)cc3C(=O)O)CC2)cc1	5%[46 µM]	nt	nt	nt	nt
N#CC1=C(N)NC(SCC(=O)O)=C(C#N)C12CCCC2	4%	40	13µM*	5.6µM*	13%
Cc1cc(N)ccc1N1CCCC1	11%	26	-5%	25µM*	-9%
COC(=O)CN1C(=O)N/C(=C/c2cc(Cl)c(OC)c(OC)c2)C1=O	nt	nt	nt	4µM*	2%
CCCCCc1nnc(NC(=O)C2COc3ccccc3O2)s1 (stereo not drawn)	?	nt	nt	?	-3%
N#Cc1cccc(NC(=O)N2CC3(CCN(C(=O)c4ccco4)CC3)C2)c1	nt	nt	-2%	9.5µM*	-12%
CC(=O)N[C@H](Cc1c[nH]c2ccccc12)C(N)=O	nt	nt	-14%	-3%	-8%
O=C(CCNS(=O)(=O)c1ccc2c(c1)CCCC(=O)N2)NCc1ccc(Cl)cc1	0%[46 µM]	nt	nt	nt	nt
O=C1C2C3C=CC(CC3)C2C(=O)N1/N=C/c1ccco1 (stereo not drawn)	nt	nt	nt	?	1%
CSCCOC(=O)COc1ccc(/C=N/NC(=O)c2nn(C)cc2Cl)cc1	-3%	-21	4µM*	7%	-4%
O=C(Nc1ccc(Cl)c([N+](=O)[O-])c1)C(NCCCO)c1ccccc1 (stereo not drawn)	1%	?	-3%	0.71µM*	3%
Cc1ccc(NC(=O)CN2CCCN(S(=O)(=O)c3ccc(Br)s3)CC2)cc1	?	29	-12%	20µM*	3%
Cc1nnc2n(Cc3ccccc3)c(=O)c3c4c(sc3n12)COC(C)(C)C4	29%	15	16µM*	13µM*	1%
SMILES	Lamin A splicing	PNC assembly inh	HPGD inh	ALDH1A1 inh	Luc counter
c1ccc(-n2ncc3c(N4CCCCC4)ncnc32)cc1	-18%	15	18µM*	?	-18%
c1ccc(-c2cn3c4c(sc3n2)CCCC4)cc1	-12%	?	-29%	?	11µM*
CCCCCCCn1ccc(=N)cc1	?	10	-3%	1%	0%
Cc1cccc(NC2=C(NC(=O)c3ccccc3)C(=O)c3ccccc3C2=O)c1	?	6	?	25µM*	-7%
CCCn1c(-c2ccc(F)cc2)nc2c(N3CCN(C)CC3)nc(C)nc21	nt	nt	-25%	?	-6%
COc1ccc(/C=C2\CCC/C(=C\C=N\N(C)C)C2=O)cc1	nt	nt	nt	4µM*	0%
COc1ccc(-c2csc3ncn(-c4ccccc4)c(=O)c23)cc1OC	nt	nt	nt	7.9µM*	-2%
COC(=O)CCCC(=O)N1CCCC(C(=O)c2ccc(OC)cc2C)C1 (stereo not drawn)	nt	nt	nt	2.5µM*	1%
CCOc1ccc(NC(=O)Nc2ccccc2C(N)=O)cc1	nt	nt	nt	7%	7.1µM*
CN(C)c1ccc(CNCCC2(O)CCOC(C)(C)C2)cc1 (stereo not drawn)	-5%	5	-6%	?	-3%
OCc1nc2ccccc2n1CC(O)Cn1ccc2ccccc21 (stereo not drawn)	?	18	-18%	22µM*	-3%
CCCN(C(=O)CSc1nnc(-c2ccoc2C)n1N)C1CCS(=O)(=O)C1 (stereo not drawn)	0%	?	-20%	20µM*	11%
CCCC[C@@H]1C[C@H]1C(NC(=O)Cc1ccccc1)c1ccc(-c2ccccc2)cc1 (stereo partly drawn)	nt	nt	-12%	1%	-1%
CC(C)COC(=O)n1ccc(C(=O)N2CCCCC2)n1	2%	-24	10µM*	-3%	0%
CC(Nc1nc(-c2ccc3c(c2)NC(=O)CO3)cs1)c1ccccc1 (stereo not drawn)	?	nt	nt	6.3µM*	1%
O=C(O)c1ccccc1Cl	nt	nt	-10%	?	nt
O=C(O)/C=C/C(=O)NNC(=O)c1ccc(Br)cc1	-13%	-16	0%	?	1%
CC(=O)N(c1cccc(C)c1)C1SC(=O)N(c2ccccc2)C1=O (stereo not drawn)	4%	36	nt	8.9µM*	nt
O=C(NC(=S)Nc1ccc(S(=O)(=O)N2CCCCC2)cc1)c1ccccc1	0%	?	-16%	9.5µM*	-4%
COc1ccc(-n2c(=O)c(C)nc3cnc(Oc4cccc(Cl)c4)nc32)cc1	nt	nt	-4%	?	-2%
CCCC1c2c(ccc3ccccc23)Oc2ccc3ccccc3c21	nt	nt	-6%	-8%[13.5 µM]	-4%[7.66 µM]
Cn1c(N)c(C(=O)COC(=O)c2ccnc3ccccc23)c(=O)n(C)c1=O	?	-85*	?	-1%	-2%

Screening data (PubChem BioAssay)
